# Shown are actives, neighbours in structure and some others; about 9.2% of the full set was active somewhere.
# Rab9 promoter act: qHTS Assay for Rab9 Promoter Activators. Huh7 Rab9 promoter-luciferase reporter, luminescence, 24 h. Potency, µM (series often up to 9.22 µM), without a hit: top-dose activation, negative = inhibition, most hits filed as activators. actives 2.8% (n = 320,000). AID 485297, 2010; further: % of control where 0% means no effect; nearly all actives have a fitted effect of over 60% in size
#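 Huh7 cells stably carrying Rab9 promoter–luciferase reporter, plated 1500 cells/well, compound added after 2 h and incubated 24 h at 37 °C; luciferase luminescence then read after 10 min with detection reagent.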
# ELG1 genotoxic: qHTS screen for small molecules that induce genotoxicity in human embryonic kidney (HEK293T) cells expressing luciferase-tagged ELG1 | Potency, µM (titrated, usually from 46 µM), for inactives: top-dose activity change, positive = activation, actives largely listed as activators | actives 1.3% (n = 330,000) | HEK293T ELG1-luciferase reporter, luminescence, 16 h | AID 504466, 2011; further: % of control where 0% means no effect; nearly all actives have a fitted effect of over 60% in size
#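 Quantitative HTS format in 1536-well plates. HEK293T ELG1-luciferase reporter cells receive test compound and are incubated 16 hr at 37 °C, 5% CO2; ONE-Glo added, 30 min room temperature, then luminescence read.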
# ELG1 DNA repair: qHTS screen for small molecules that inhibit ELG1-dependent DNA repair in human embryonic kidney (HEK293T) cells expressing luciferase-tagged ELG1; HEK293T ELG1-luciferase reporter, luminescence, 16 h; DNA damage induced by 5-fluorouridine; actives 2.3% (n = 330,000); Potency, µM (doses to about 46.1 µM), for inactives: top-dose activity change, negative = inhibition, hits mostly inhibitors; further: on the % scale 0 is the no-effect control and ±100 the full control effect; nearly all actives have a fitted effect of over 55% in size
#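 Step one: seed 2,000 cells per well. Step two: pin-transfer compound or DMSO alongside 5-fluorouridine. Step three: incubate 16 hr, 37 °C, 5% CO2. Step four: add ONE-Glo, wait 30 min, read luminescence.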
# NPC1 prom act: qHTS Assay for NPC1 Promoter Activators | Potency, µM (top dose mostly 9.22 µM), without a hit: top-dose activation, usual class: activators | Huh7 NPC1 promoter luciferase reporter, 24 h | actives 2.4% (n = 320,000) | AID 485313, 2010; further: % of control where 0% means no effect; nearly all actives have a fitted effect of over 60% in size
#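 NPC1 promoter–luciferase Huh7 cells; 24 h compound; luminescence.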
# SMN2 splice up: qHTS Assay for Enhancers of SMN2 Splice Variant Expression | HEK293 SMN2-luciferase splicing reporter, luminescence, 30-36 h | Potency, µM (series often up to 46.1 µM), for the others: at the top dose activity change, positive = activation, hits mostly activators | actives 2.8% (n = 210,000); further: % of control where 0% means no effect; nearly all actives have a fitted effect of over 55% in size
#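 qHTS luciferase splicing reporter: luminescence rises when SMN2 exon 7 is included in transfected HEK293 cells. Compound exposure lasted 30-36 h at 37C, with 4.5 mM final sodium butyrate as control, followed by a ONE-Glo read.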
# FLuc modulator: qHTS profiling assay for firefly luciferase inhibitor/activator using purifed enzyme and Km concentrations of substrates (counterscreen for miR-21 project); Luciferin 4-monooxygenase (Photinus pyralis), P08659; purified FLuc, Km substrates, luminescence inhibition; Potency, µM (top dose mostly 57.5 µM), for inactives: at the highest dose activity change, negative = inhibition, actives largely listed as inhibitors; actives 6.9% (n = 360,000); AID 588342, 2011;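 further: plate controls were vehicle for no effect and reference inhibitor for full effect; nearly all actives have a fitted effect of over 55% in size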
# Target sequence (P08659 whole entry, looked up): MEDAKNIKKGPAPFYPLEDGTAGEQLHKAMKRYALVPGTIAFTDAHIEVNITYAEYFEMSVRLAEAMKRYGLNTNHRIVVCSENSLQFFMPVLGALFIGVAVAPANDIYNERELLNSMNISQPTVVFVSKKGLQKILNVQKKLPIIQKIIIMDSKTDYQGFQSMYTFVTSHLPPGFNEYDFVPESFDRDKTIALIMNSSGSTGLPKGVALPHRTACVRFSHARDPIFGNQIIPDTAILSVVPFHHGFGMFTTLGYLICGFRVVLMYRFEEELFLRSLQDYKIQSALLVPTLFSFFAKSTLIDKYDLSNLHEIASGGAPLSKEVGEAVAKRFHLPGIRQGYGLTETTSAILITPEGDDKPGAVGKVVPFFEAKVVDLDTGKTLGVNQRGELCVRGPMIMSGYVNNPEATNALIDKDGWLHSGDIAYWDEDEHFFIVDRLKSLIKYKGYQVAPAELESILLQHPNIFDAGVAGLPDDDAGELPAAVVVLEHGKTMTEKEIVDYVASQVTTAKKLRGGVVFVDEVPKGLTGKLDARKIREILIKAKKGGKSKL
#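 Purified P. pyralis luciferase, 10 nM final, with Km-level 10 uM D-luciferin and 10 uM ATP in 50 mM Tris acetate pH 7.5, 10 mM Mg acetate, 0.01% Tween-20, 0.05% BSA; 6-point qHTS titration about 60 µM downward; luminescence read.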
# Numbers without * were called inactive; ? = inconclusive; / = no result given; [ ] = another dose, or the depositor's remark. The call rests on the fitted dose curve; in most records, active means well fitted curve in the direction sought with a large enough effect; inconclusive means small, poorly fitted or top-dose-only effect, or another doubt; inactive means no such curve, though single readings can be large; an effect the other way counts as inactive or inconclusive. Potency means the concentration at half of the fitted maximal effect.
SMILES,Rab9 promoter act,ELG1 genotoxic,ELG1 DNA repair,NPC1 prom act,SMN2 splice up,FLuc modulator
COC(=O)c1cc(-c2ccc(NC(C)=O)cc2)nc2ccccc12,-3.3%,-3.4%,0.1%,-1.3%,-4.9%,12µM*
CCC(=O)Nc1ccc2c(c1)ncn2-c1ccccc1OC,-1.5%,1.6%,1.8%,1.8%,4.1%,-13.1%
CC1=C/C(=C(\c2cc(C)c(O)c(Br)c2)c2ccccc2S(=O)(=O)O)C=C(Br)C1=O,-12.6%,-25.5%,?,-8.7%,/,9.53µM*
COc1cccc(-c2noc(-c3cccnc3)n2)c1,2.51µM*,?,?,3.55µM*,20µM*,5.36µM*
CC(C)n1c(SCC(=O)Nc2ccccc2N2CCOCC2)nc2c1c(=O)n(C)c(=O)n2C,0.1%,-3.3%,?,-0.9%,-30.5%,0.8%
Cc1ccc(CNc2oc(-c3ccc(COc4ccc(C)cc4)o3)nc2C#N)cc1,/,/,/,/,/,4.8%
COc1ccccc1OCC(=O)NC1CC(C)(C)NC(C)(C)C1,1.9%,-0.8%,-3.5%,1.8%,/,-0.6%
CCn1c(/C=C/c2ccc(O)c(O)c2)nc2ccccc2c1=O,14.5%,0.2%,-17.6%,-15.6%,/,-16.3%
CCSc1ncc(Cl)c(C(=O)Nc2ccc(S(=O)(=O)Nc3nccc(C)n3)cc2)n1,/,/,/,/,20.0%,-19.2%
O=C(COc1ccc(F)cc1)Nc1ccc(Cl)c(-c2nc3ccccc3[nH]2)c1,/,/,/,/,/,-13.3%
COc1cccc(CN(C)C(=O)c2cc(COc3ccc4ncccc4c3)on2)c1,-55.7%,-12.4%,?,-27.4%,/,-13.7%
Cc1cc(C)c(N=Cc2c(O)c3ccccc3oc2=O)c(C)c1,1.8%,?,?,16.8%,/,3.79µM*
COc1ccc(NC(=O)COC(=O)c2ccc3c(c2)OCCO3)cc1OC,1.3%,6.2%,0.0%,-0.7%,/,4.0%
CC(C)CCSc1nc2c(c(=O)n(C)c(=O)n2C)n1Cc1ccccc1Cl,/,/,/,/,-13.9%,-0.7%
Cc1cccc(C)c1Nc1nnc(SCc2nc3ccccc3s2)s1,24.9%,?,?,5.9%,?,6.01µM*
CCN(CC)c1ccc(Nc2nc(-c3cccnc3)cs2)cc1,3.16µM*,11.4%,?,2.82µM*,/,10.7µM*
CCOC(=O)c1cc2c(C)n(-c3ccc(OCC)cc3)c(C)c2cc(C(=O)OCC)c1=O,0.1%,1.2%,12.9%,0.1%,5.8%,-13.2%
CN(Cc1cccnc1)C(=O)c1ccc2nc(Cc3ccccc3F)oc2c1,?,1.3%[9.26 µM],?,26.7%,/,23.9µM*
Cn1c(=O)[nH]c(=O)c2c1nc(CN1CCN(c3ccccc3F)CC1)n2CCCc1ccccc1,-3.0%,1.8%,6.51µM*,-2.5%,?,1.8%
Cc1nc2ccc(NC(=O)CCS(=O)(=O)c3ccccc3)cc2s1,27.8%,14.8%,?,24.3%,15.8µM*,?
Cc1cc(C(=O)COC(=O)c2n[nH]c(=O)c3ccccc23)c(C)n1C(C)C,?,?,?,26.7%,/,1.69µM*
COc1cc(C(=O)NC2CC(=O)N(c3cccc(F)c3)C2)cc(OC)c1OC (stereo not drawn),/,/,/,/,/,-0.9%
Nc1nc(CN2CCCCCC2)nc(Nc2ccccc2)n1,-2.4%,2.3%,3.7%,7.4%,7.0%,0.4%
